An excerpt weighted towards active compounds, which were near 6.1% of everything screened.
RORg inh – blocks mouse ROR gamma transcriptional activity; P51450; Drosophila S2 Gal4-RORgamma UAS-luciferase reporter, 20 h; Potency, µM (top dose mostly 53.6 µM), for inactives: at the top dose activity change, negative = inhibition, usual class: inhibitors; 310,000 tested, 5.4% active; note: % is set by controls: 0 for no effect and ±100 for the full control effect; nearly all actives have a fitted effect of over 60% in size
Target sequence (P51450 whole entry, looked up, the tested form may be a part): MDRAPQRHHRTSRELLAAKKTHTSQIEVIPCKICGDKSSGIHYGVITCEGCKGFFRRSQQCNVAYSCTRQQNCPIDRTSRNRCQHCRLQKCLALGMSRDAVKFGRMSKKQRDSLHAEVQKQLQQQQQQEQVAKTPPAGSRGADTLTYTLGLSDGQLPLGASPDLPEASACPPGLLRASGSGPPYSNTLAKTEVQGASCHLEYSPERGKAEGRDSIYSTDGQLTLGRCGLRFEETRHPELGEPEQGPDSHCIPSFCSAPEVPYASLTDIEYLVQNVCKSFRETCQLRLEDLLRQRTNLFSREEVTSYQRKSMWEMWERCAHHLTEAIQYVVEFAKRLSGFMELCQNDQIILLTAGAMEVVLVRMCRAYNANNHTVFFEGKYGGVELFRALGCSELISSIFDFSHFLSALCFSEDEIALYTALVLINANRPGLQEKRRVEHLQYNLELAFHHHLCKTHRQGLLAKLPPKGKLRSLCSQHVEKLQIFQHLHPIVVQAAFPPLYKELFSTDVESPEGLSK
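Using a luciferase readout, inhibitors were identified by reduced reporter activity in Drosophila cells coexpressing a copper-inducible Gal4–ROR gamma fusion and UAS-driven Photinus luciferase, incubated 20 hr after 700 uM copper sulfate.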
TGFb SMAD3 inh – inhibitors of TGF-b signaling; 410,000 tested, 1.2% active; HepG2 CAGA-GFP TGF-b/SMAD3 reporter, GFP fluorescence, 18 h; TGF-beta stimulated, 500 pg/mL final; Potency, µM (series often up to 46.1 µM), for inactives: top-dose activity, negative = inhibition, most hits filed as inhibitors; note: % is set by controls: 0 for no effect and ±100 for the full control effect; nearly all actives have a fitted effect of over 65% in size
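HEPG2 CAGA-GFP cells (1000/well, DMEM with 1% FBS) were pre-incubated 2 h at 37 degrees C, given compound by pin tool, then stimulated with TGF-beta at 500 pg/mL final for 18 h before per-cell GFP fluorescence imaging.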
HepG2 viability – HepG2 cytotoxicity, counter-screen for TGF-b inhibitors; HepG2 CAGA-GFP viability, ATP luminescence, 18 h; Potency, µM (top dose mostly 46.1 µM), inactives show at the highest dose activity change, negative = cytotoxicity, usual class: cytotoxic; 410,000 tested, 0.76% active; AID 588856
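CellTiter-Glo luminescence gave cytotoxicity after 18 hours at 37 degrees C. The cells were HepG2 CAGA-GFP in 1% FBS DMEM, stimulated with 500 pg/mL TGF-beta after compound addition. %Activity was normalised to no-cell wells (complete cell-killing) and DMSO (no toxicity), and curves were fitted and classified.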
ATXN viability – viability counter-screen for ATXN expression inhibitors | 400,000 tested, 0.49% active | AID 651635 | S2 cells (HEK-293 line with an ATXN2-luciferase reporter) viability, CellTiter-Fluor protease fluorescence, 24 h | Potency, µM (highest dose often 56.7 µM), most hits filed as cytotoxic; note: nearly all actives have a fitted effect of over 40% in size
VP16 counter – Gal4-VP16 reporter inhibition counter-screen | Drosophila S2 Gal4-VP16 UAS-luciferase, luminescence, 20 h | 310,000 tested, 3.5% active | Potency, µM (series often up to 53.6 µM), for inactives: at the highest dose activity, negative = inhibition, usual class: inhibitors;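 note: Gal4-VP16 expression switched on by copper sulfate through the metallothionein promoter; % is set by controls: 0 for no effect and ±100 for the full control effect; nearly all actives have a fitted effect of over 50% in size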
ATXN2 expr inh – ATXN2 expression inhibition. Potency, µM (highest dose often 57 µM), for the others: top-dose activity change, negative = inhibition, most hits filed as inhibitors. 360,000 tested, 0.72% active. HEK-293 ATXN2-luciferase reporter, luminescence, 24 h. AID 1745845; note: % is set by controls: 0 for no effect and ±100 for the full control effect; nearly all actives have a fitted effect of over 55% in size
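ATXN2-luciferase reporter cells (luciferase flanked by upstream and downstream ATXN2 gene portions) were treated 24 h at 37 °C with compounds at up to 57 uM. SteadyGlo luminescence gave expression; GF-AFC fluorescence gave viability.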
* marks the source's active call; other numbers are inactive results; ! = a repeat was not active; [ ] = remark or other dose. Calls come from the whole dose curve; as a rule, active = well fitted curve in the direction sought with a large enough effect; inconclusive = small, poorly fitted or top-dose-only effect, or another doubt; inactive = no such curve, though single readings can be large; an effect the other way counts as inactive or inconclusive. Potency is the fitted concentration of half-maximal effect.

Results for CCNc1ncc2nc(-c3cccc(C#N)c3)c(=O)n(CCC#N)c2n1 ?
RORg inh: 2%; VP16 counter: -9%

What do the screens show for `CC1CC(C)(C)CC2(C1)NC(=S)N(c1ccccc1)N2` (configuration not stated)?
RORg inh: 7.1µM*; TGFb SMAD3 inh: 4%; HepG2 viability: -1%; ATXN viability: inconclusive; VP16 counter: inconclusive; ATXN2 expr inh: -12%

Results for OC1(c2ccc(Cl)cc2)CCNCC1 ?
ATXN viability: inactive; ATXN2 expr inh: -18%

What do the screens show for `Nc1c(Cl)ncnc1NCCc1ccc(O)cc1`?
RORg inh: -4%; TGFb SMAD3 inh: -20%; HepG2 viability: -20%; ATXN viability: inactive; VP16 counter: 7.9µM*; ATXN2 expr inh: -16%

What do the screens show for `CN[C@@H](C)C(=O)N[C@H]1CN(C(=O)CC(C)C)CC[C@H]2CC[C@@H](C(=O)NC(c3ccccc3)c3ccccc3)N2C1=O`?
ATXN2 expr inh: -3%

How did CCCCCCCC(=O)N/N=C/c1ccc([N+](=O)[O-])o1 do in these assays?
RORg inh: -22%; TGFb SMAD3 inh: inconclusive; HepG2 viability: -108%; ATXN viability: inconclusive; VP16 counter: inconclusive

What do the screens show for `CCOC(=O)c1cccc(NS(=O)(=O)c2ccc3[nH]c4c(c3c2)CCCC4)c1`?
TGFb SMAD3 inh: 14µM*; HepG2 viability: -53%; ATXN viability: inconclusive; ATXN2 expr inh: inconclusive

How did Cc1[nH]n(-c2ccc([N+](=O)[O-])cc2)c(=O)c1C=NCCN1CCN(C(=O)c2ccc(Br)cc2)CC1 do in these assays?
RORg inh: inconclusive; TGFb SMAD3 inh: -2%; HepG2 viability: 7.1µM*; ATXN viability: inactive; VP16 counter: inconclusive; ATXN2 expr inh: -27%

How did CCC1(C)Cc2c(sc3nc(SC)nc(NCCN(C)C)c23)CO1 (configuration not stated) do in these assays?
RORg inh: 10%; TGFb SMAD3 inh: 1%; HepG2 viability: -38%; VP16 counter: 14%[0.365 µM]

How did Cc1cccn2c(Nc3ccccc3)c(-c3ccccn3)nc12 do in these assays?
RORg inh: 3.2µM*; TGFb SMAD3 inh: inconclusive; HepG2 viability: -25%; ATXN viability: inactive; VP16 counter: 5µM*; ATXN2 expr inh: inconclusive

What do the screens show for `c1ccc(-c2cn3nc(-c4ccccc4)cnc3n2)cc1`?
RORg inh: 8%; TGFb SMAD3 inh: 7%; HepG2 viability: -2%; ATXN viability: inactive; VP16 counter: -2%; ATXN2 expr inh: 58%

What do the screens show for `COC(=O)C1CCN(Cc2ccc3c(c2)CN(C(=O)C2Cc4ccccc4O2)CCO3)CC1` (configuration not stated)?
ATXN viability: inactive

What do the screens show for `COC(=O)[C@@H]1CCCN1C(=O)c1cc(NC(=O)c2ccccc2)cc2ncn(C3CCCC3)c12`?
ATXN viability: inactive

How did Cc1ccn2c(Nc3ccccc3C)c(-c3ccccn3)nc2c1 do in these assays?
RORg inh: 14µM*; TGFb SMAD3 inh: 13µM*; HepG2 viability: 16µM*!; VP16 counter: inconclusive; ATXN2 expr inh: 4µM*

How did CCCC(C(=O)NC1=NCCS1)c1ccccc1 (configuration not stated) do in these assays?
RORg inh: 11µM*; TGFb SMAD3 inh: -26%; HepG2 viability: 1%; ATXN viability: inactive; VP16 counter: inconclusive; ATXN2 expr inh: -9%

What do the screens show for `CCCCCn1c(N2CCC(Cc3ccccc3)CC2)nc2c1c(=O)[nH]c(=O)n2C`?
TGFb SMAD3 inh: inconclusive; HepG2 viability: 11µM*; ATXN2 expr inh: inconclusive

How did Cc1ccccc1NC(=O)c1c(-c2ccccc2)noc1C do in these assays?
RORg inh: -26%; TGFb SMAD3 inh: 3%; HepG2 viability: -22%; ATXN viability: inactive; VP16 counter: 6%; ATXN2 expr inh: -14%

Screening results (PubChem BioAssay)
